# High-throughput results (PubChem BioAssay)
# Menin-MLL TR inh: displaces Texas Red mutant MLL peptide from human menin; Menin + Texas Red MLL mutant peptide, fluorescence polarization; actives 0.23% (n = 270,000); Potency, µM (doses to about 61.6 µM), inactives show at the highest dose FP activity change, negative = inhibition, hits mostly inhibitors; AID 1768; active = well fitted inhibition curve with a large enough effect in the polarisation, with a control signal flat, not every such curve was filed as active; inconclusive = small, poorly fitted or top-dose-only effect, or effect the other way, or a change in a side signal; inactive = no such curve, though single readings can be large or run the other way; the % refers to the polarisation; also: potency is read from the fitted curve at half-maximal effect; % of control where 0% means no effect
# Menin-MLL FL inh: inhibitors of human menin-MLL interaction, wild-type MLL peptide; AID 1766; 290,000 tested, under 10 active; Fluorescence polarization, fluorescein-MLL peptide displacement from menin; FP activity change, % at 61.4 µM; active = well fitted curve in the direction sought with a large enough effect in the polarisation, not every such curve was filed as active; inconclusive = small, poorly fitted or top-dose-only effect, or effect the other way, or a change in a side signal; inactive = no such curve, though single readings can be large or run the other way; the % refers to the polarisation; also: % of control where 0% means no effect
# KCNH2 WT inh: inhibitors of human wildtype KCNH2 potassium channel | actives 0.37% (n = 340,000) | U2OS, BacMam KCNH2, thallium flux FluxOr; hits give low values | activity change, % at 1.84 µM;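 active = maximum activity change below -70%; inconclusive = maximum activity change between -70% and -50%; inactive = maximum activity change above -50%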; also: % is scaled to controls: 0 for no effect and ±100 for the full control effect
#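 U2OS cells were transduced with wild-type KCNH2 virus (2.03 x 10^8 / mL) for 4 h at room temperature, then cultured overnight at 37 C. Thallium flux was read with FluxOr dye. Rate constants were normalized to DMSO controls.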
# CXXC DNA block: blocks binding of human MLL CXXC domain to DNA; MLL-CXXC / FITC-HOXA9 DNA fluorescence polarization; Q03164; Potency, µM (series often up to 115 µM), for the others: at the top dose activity change, negative = inhibition, actives largely listed as inhibitors; AID 2662; actives 0.037% (n = 290,000); active = well fitted inhibition curve with a large enough effect in the polarisation, with a control signal flat, not every such curve was filed as active; inconclusive = small, poorly fitted or top-dose-only effect, or effect the other way, or a change in a side signal; inactive = no such curve, though single readings can be large or run the other way; the % refers to the polarisation; also: potency is read from the fitted curve at half-maximal effect
#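 Steps: dispense CXXC domain solution (7 uM) → pin compounds or unlabeled HOX-A9 DNA control → 5 min ambient → add FLSN-HOX-A9 solution (50 nM) → spin → 30 min ambient → fluorescence polarization. Tris pH 7.5/NaCl/DTT/BSA buffer.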
# KCNH2 3.1 inh: inhibitors of human KCNH2 3.1 potassium channel isoform; AID 720553; activity change, % (tested at about 1.8 µM); actives 0.95% (n = 340,000); U2OS KCNH2 3.1, thallium flux FluxOr; hits give low values;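 active = maximum activity change below -70%; inconclusive = maximum activity change from -70% to -50%; inactive = maximum activity change above -50%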;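 also: thallium influx rate constant from kinetic fluorescence after stimulation buffer; % is scaled to controls: 0 for no effect and ±100 for the full control effect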
#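 FluxOr-based Tl+ influx in U2OS cells transduced with KCNH2 3.1 virus; rate constants normalized to DMSO controls.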
# Numbers without * were called inactive; ? = inconclusive; . = no result given; [ ] = another dose, or the depositor's remark. This is a sample that favours compounds with a hit; in the whole collection about 1.1% have one here.
SMILES,Menin-MLL TR inh,Menin-MLL FL inh,KCNH2 WT inh,CXXC DNA block,KCNH2 3.1 inh
CCN1CCc2nc3ccccc3c(C(=O)Nc3ccc(F)cc3)c2C1,.,5.4,?,28.5%,-82.6*
COc1ccc(CC(=O)N/N=C(/C)CC(=O)N(C)c2ccccc2)cc1,.,.,3.7,-1.1%,-91.7*
O=C(Nc1ccnn1C1CCN(C2CCC2)CC1)c1ccccc1,-0.7%,-8.6,-8.6,-4.3%,7.1
Cc1cc(S(=O)(=O)N2CCC(NC(=O)C34CC5CC(CC(C5)C3)C4)CC2)ccc1-n1cnnn1,-8.2%,1.2,10.9,-1.7%,-89.3*
CCN1C(=NCC(C)C)N[C@@H](c2ccccc2)[C@H](C(=O)OC)[C@H]1C,-5.1%,2.4,.,6.9%,.
COc1ccc(NC(=O)CN2CCN(CC(=O)Nc3ccc4c(c3)OCO4)CC2)cc1,?,0.0,-78.8*,-14.0%,.
CC(C)NC(=O)N1CCC2(CC1)CCN(C(=O)c1ccncc1)CC2,2.1%,-0.1,.,.,.
O=C(/C=C/c1ccc([N+](=O)[O-])cc1)N1CCN(S(=O)(=O)c2cccs2)CC1,.,1.2,17.6,-2.9%,2.6
CCCCOCCOCCOCc1cc2c(cc1CCC)OCO2,3.0%,5.0,.,-3.9%,.
O=C(CCN1CCN(c2ccc([N+](=O)[O-])cc2)CC1)c1ccc(Cl)cc1,.,.,-77.3*,50.1%,-113.2*
Cc1nc(-c2cccs2)sc1C(=O)O,.,3.6,-95.8*,-13.7%,9.2
CN(CCc1ccccc1)C(=O)c1ccc(NC(=O)Cc2ccc(NC(=O)C3CCN(C(=O)C4CC4)CC3)cc2)cc1,.,.,2.8,.,-73.4*
CCCCNc1ncnc2[nH]ncc12,.,.,16.2,.,21.0
CCN(C(=O)c1cn(C)c(=O)c2cc(OC)c(OC)cc12)c1cc(OC)ccc1OC,21.3%,0.6,-5.5,-8.7%,4.6
COc1cc(OC)cc(C(=O)N[C@H](C(=O)NCc2ccc(F)cc2)C(C)C)c1,-18.4%,15.1,5.5,5.5%,2.6
Cc1ccc(NC(=O)CSc2ccc(C(N)=O)cc2[N+](=O)[O-])cc1C,?,1.1,-0.4,5.6%,-77.5*
O=C(Cn1cc(Cl)ccc1=O)c1ccc(Cl)cc1,-3.4%,4.1,-134.0*,8.9%,.
COc1ccc(N2CCN(CC(O)COC(c3ccc(F)cc3)c3ccc(F)cc3)CC2)cc1 (stereo not drawn),17.8µM*,-13.6,-82.3*,23.8%,-119.3*
O=C(c1ccnc(Cl)c1)N1CCCC(N2CCN(c3ccccc3F)CC2)C1 (stereo not drawn),-13.5%,0.5,-11.4,8.4%,-8.1
CCOc1ccc(CCNC(=O)Cn2c(=O)c3cccn3c3cccnc32)cc1,16.2%,10.5,-2.6,26.7%,-12.8
COc1ccc(C(=O)NC2CC2)cc1OC1CCN(Cc2cc(C)c(C)cc2C)CC1,.,.,?,-1.5%,-75.4*
FC(F)(F)c1ccc(-c2noc(CN3CCCN(C4CCCCC4)CC3)n2)cc1,-8.1%,3.6,-44.6,21.4%,-93.5*
COCCCNC(=S)NNC(=S)NCCCOC,.,-1.3,4.2,-13.0%,-36.3
CC(=O)NN1C(=O)/C(=C2/Sc3ccc(Cl)cc3N2C)SC1=S,35.5µM*,20.5,8.0,-3.5%,10.6
COc1cccc(CN2CCc3ccc(NC(=O)CCc4ccc(C)cc4)cc3C2)c1O,.,.,24.7,1.6%,-81.3*
SMILES,Menin-MLL TR inh,Menin-MLL FL inh,KCNH2 WT inh,CXXC DNA block,KCNH2 3.1 inh
COC(=O)C1=C(C(=O)OC)[C@@H]2Nc3ccccc3[C@@]23C[C@@H](C(=O)OC)N(S(=O)(=O)c2cccs2)C3=N1,1.3%[11.7 µM],1.2[11.7 µM],.,.,.
COc1cccc(NC(=O)c2cc3ccccc3oc2=O)c1,5.5%,-0.8,-75.8*,-2.2%,-12.1
CC(=O)NN=C1CCC(c2ccccc2)CC1 (stereo not drawn),-1.1%,5.2,-88.2*,1.2%,1.4
Cn1c2ccccc2c2cc(/C=N/NC(=O)c3cc(O)cc(O)c3)ccc21,?,0.9,-23.0,?,-2.0
O=C(O)[C@H](Cc1c[nH]c2ccccc12)N1C(=O)C2=CCCC=C2C1=O,4.9%,1.1,.,.,.
Cc1ccc(S(=O)(=O)N(C)Cc2ccc(C(=O)N/N=C/c3ccc(OC(F)F)cc3OC(F)F)cc2)cc1,-16.9%,-4.1,-24.9,-12.5%,-75.5*
COc1ccc(NC(=O)CN2CCCC2)cc1,-4.0%,0.4,-1.3,-2.4%,-10.3
O=C1[C@@H]2[C@H]3C(=CC[C@@H]2C(=O)N1Cc1ccccc1)C1(OCCCO1)[C@H]1O[C@@H]1[C@H]3O,-1.7%[11.7 µM],-0.1[11.7 µM],.,.,.
C[C@H](N)C(=O)N[C@@H](Cc1ccc(F)cc1)C(=O)N[C@@H](CCCN=C(N)N)C(=O)N[C@@H](CC1CCCCC1)C(=O)N[C@@H](CCCCN=C(N)N)C(=O)N[C@@H](Cc1ccc(O)cc1)C(N)=O,?,-10.6,.,.,.
O=C(NCCN1CCN(Cc2ccccc2)CC1)Nc1cc(Cl)cc(Cl)c1,.,0.0,?,10.3%,-92.8*
Cc1ccc2oc(=O)n(CC(=O)N3CCOCC3)c2c1,.,2.5,-142.0*,1.9%,-8.4
COc1ccc(/C=N/NC(=O)c2ccc(Cl)c(S(N)(=O)=O)c2)cc1OCC(N)=O,.,-1.7,7.0,-2.2%,-3.0
CC1CCCCN1S(=O)(=O)c1ccc(N(C(=O)c2cnccn2)C(C(=O)NC2CCCCC2)c2cccs2)cc1 (stereo not drawn),6.3%,1.8,-71.1*,2.6%,7.4
Cc1ccc(C)c(S(=O)(=O)c2c[nH]c(=S)[nH]c2=O)c1,.,.,-30.2,8.8%,-82.2*
Cc1cc(Sc2nnc(N)s2)c2ccccc2n1,.,-1.3,3.5,12.3%,-77.8*
O=S(=O)(c1ccc(F)cc1)N1CCN(CC(O)COCc2cccs2)CC1 (stereo not drawn),-1.0%,5.8,1.4,-6.4%,-78.0*
Nc1cc(=O)nc(SCC(=O)Nc2ccccc2)n1-c1ccccc1,9.0%,7.3,2.5,11.4%,-19.5
Cc1c(NC2=NC3(CCCCC3)Cc3ccccc32)c(=O)n(C)n1-c1ccccc1,-22.6%,-1.2,-171.6*,-1.1%,-194.2*
O=S(=O)(Nc1ccc(-c2nc3cccnc3s2)cc1)c1ccc(Cl)s1,?,-1.5,-4.2,5.7%,0.5
O=C(CN1CCN(Cc2ccc(Cl)cc2)CC1)N/N=C/C=C/c1ccccc1[N+](=O)[O-],-12.3%,2.6,-36.1,-1.0%,-91.3*
COc1ccc(CN(C)CC(O)COc2ccc(C(=O)c3ccccc3)cc2)c(OC)c1OC (stereo not drawn),-20.4%,0.9,-1.9,5.7%,?
S=c1[nH]nc(Nc2ccc(Cl)cc2)s1,.,-0.8,11.6,-11.8%,-90.7*
